The list is not random: actives were taken first. Their share in the collection is about 4.8%.
hcDAF12 agonist – activates DAF-12 receptor from parasite H. contortus; HEK293 hcDAF-12 lit1-tk-luc reporter, luminescence; 0% DMSO, 100% Δ7-dafachronic acid; hit rate 1.4% among 370,000; activation, % at 6.8 µM;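 active = activation above the mean of all tested compounds plus 3 SD, cut at about 5.5% in these data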;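 also: 100% = response to 3 µM Δ7-dafachronic acid high control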
ssDAF12 agonist – activators of S. stercoralis DAF-12 nuclear receptor | HEK293 ssDAF-12/GRIP1 lit1-tk-luc reporter, luminescence; % of 3 µM dafachronic acid response | activation, % at 6.8 µM | hit rate 1% among 370,000 | AID 652126;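 active = activation above the mean over all tested compounds plus 3 SD, cut at about 0.9% in these data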;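 also: 0% = DMSO-only wells and 100% = 3 µM delta7-dafachronic acid wells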
DAX1 inh-1 – inhibitors of human orphan nuclear receptor DAX1 (NR0B1); inhibition, % at 6.75 µM; P51843; HEK293 Gal4-DAX1 luciferase reporter, luminescence; hit rate 0.99% among 340,000; AID 504766;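 active = inhibition above the mean over all tested compounds plus 3 SD, cut at about 4.2% in these data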;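 also: 0% = DAX1-transfected cells with DMSO and 100% = empty-vector control cells with DMSO; inhibition shows as a rise in luminescence from relieved DAX1 repression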
Target sequence (P51843 207-470 limits assumed): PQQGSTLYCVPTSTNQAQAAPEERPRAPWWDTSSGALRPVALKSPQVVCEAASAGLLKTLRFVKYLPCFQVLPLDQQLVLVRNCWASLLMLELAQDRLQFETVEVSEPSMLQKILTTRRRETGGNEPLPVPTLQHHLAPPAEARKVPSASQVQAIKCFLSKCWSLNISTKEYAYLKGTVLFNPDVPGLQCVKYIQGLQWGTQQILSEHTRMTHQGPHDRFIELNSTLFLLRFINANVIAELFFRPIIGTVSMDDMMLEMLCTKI
hgDAF-12 ag – hgDAF-12 agonism, primary luciferase screen | hit rate 1.8% among 370,000 | activation, % at 6.8 µM | HEK293 GAL4-hgDAF12 UAS-luciferase reporter, agonist luminescence; normalized to butyrate control;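 active = activation above a cutoff set at the mean of all screened compounds plus 3 SD, cut at about 10% in these data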;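 also: 0% = DMSO wells and 100% = sodium butyrate wells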
SMARCA2 activ – SMARCA2 function activation, primary screen; MG213 cells, MMTV-luciferase reporter, dexamethasone, overnight; hit rate 1% among 370,000; activation, % at 9.1 µM; AID 652017; in the data active = activation above about 7.8%;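 also: 0% = vehicle wells and 100% = reference activator wells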
DAX1 inh-2 – blocks DAX1 repression of SF-1 activated StAR promoter. HEK293T StAR-luciferase reporter, SF-1/DAX-1 repression relief. inhibition, % at 6.8 µM. hit rate 1.1% among 370,000. AID 652010;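 active = inhibition above the mean over all tested compounds plus 3 SD, cut at about 3.6% in these data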;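 also: 0% = DAX-1 cells with DMSO and 100% = cells lacking DAX-1 with DMSO; higher inhibition means more luminescence from relief of DAX-1 repression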
* marks the source's active call; other numbers are inactive results; · = no result given.

SMILES | hcDAF12 agonist | ssDAF12 agonist | DAX1 inh-1 | hgDAF-12 ag | SMARCA2 activ | DAX1 inh-2
CNC(=O)CSc1nc2c([nH]c3ccccc32)c(=O)n1CCOC | 5.6* | 1 | -1 | 2 | 0 | 0
CCCCCCN1CCN(C2CN(Cc3cn(Cc4ccc(C(F)(F)F)cc4)nn3)S(=O)(=O)C2)CC1 (stereo unspecified) | -2 | -1 | · | -3 | -2 | -2
C#CCNC(=O)C[C@H]1C(=O)N(Cc2ccc(OC)cc2)C2=CCCC[C@@]21C(=O)OCC | -3 | -2 | · | -2 | -4 | 0
CC(=O)Nc1ccc(C(=O)COC(=O)c2c(C)noc2C)c(F)c1 | -1 | -2 | -1 | 1 | -2 | 1
O=c1cc(-c2ccccc2)oc2ccc(Br)cc12 | 3 | 0 | 1 | 6 | 7.8* | 2
Clc1ccc(Cl)c(-c2nc(-c3ccncc3)no2)c1 | 3 | -1 | 1 | 1 | 0 | 0
CC(=O)c1ccc(NC(=O)Nc2ccncc2)cc1 | -1 | -1 | -2 | 7 | 3 | 0
CCC(=O)Nc1ccc(NC(=O)c2ccccn2)cn1 | 4 | 0 | -1 | 12* | 1 | 2
Cc1ccc(CNC(=O)NCc2ccccc2)cc1 | 0 | -1 | 1 | 1 | 1 | 0
CCCCNC(=O)CSc1nc2ccsc2c(=O)n1CCCC(=O)NCCc1ccc(S(N)(=O)=O)cc1 | 0 | -2 | 6.1* | 3 | 2 | 1
CN(C)c1ccc(C(=O)OCC(=O)N2CCCC2)cc1 | 0 | 0.9* | 1 | 3 | 2 | 0
COc1cc2c(cc1NC(=O)c1ccc3c(c1)OCO3)oc1ccccc12 | -1 | -1 | 2 | -1 | 2 | 1
CCCN1CCc2c(sc(NC(=S)NC(=O)c3ccccc3)c2C#N)C1 | 3 | -2 | 4.8* | 5 | 2 | 3
NNc1nc2c(-c3cccc(C(F)(F)F)c3)nnn2c2ccccc12 | 6.5* | 0 | 0 | -2 | -3 | 0
Nc1nc2c(ncn2[C@@H]2O[C@H](C(=O)N[C@H](Cc3ccccc3)C(=O)O)[C@@H](O)[C@H]2O)c(=O)[nH]1 | 1 | -1 | · | 2 | 2 | 1
COc1cc(/C=N/NC(=O)c2cccnc2)cc2c1OCO2 | 1 | -2 | 0 | 1 | 0 | 4.1*
Cc1ccc(NC(=O)C2CC3CCC2C3)c(C)c1 (stereo unspecified) | -3 | 0 | · | 9 | · | ·
C=CCN1[C@H](CO)[C@H](c2ccc(Br)cc2)[C@@H]1C#N | 2 | 0 | · | 2 | 4 | 1
C=C(C)C1Cc2cc3ccc(=O)oc3cc2O1 (stereo unspecified) | 0 | -1 | 1 | 2 | 3 | -1
O=C(Cn1nnc(-c2ccccc2Cl)n1)N1CCCCC1 | 0 | 0 | 4.6* | 7 | 4 | 1
COC(=O)[C@]12C[C@H](CC(=O)NCc3ccc(C)o3)C(=O)N(Cc3ccc4c(c3)OCO4)C1=C[C@H](COCc1ccccc1)O[C@@H]2C | -3 | -1 | · | -1 | -2 | -2
CC(=O)c1ccc(N2CCN(S(=O)(=O)c3cc4[nH]c(=O)c(=O)[nH]c4cc3C)CC2)cc1 | -2 | -1 | 0 | 11* | -1 | 1
COC(=O)C1=C(C)N(Cc2ccc(C(F)(F)F)cc2)C(=NCc2cccc(C(F)(F)F)c2)NC1c1ccccc1C(F)(F)F (stereo unspecified) | 0 | -1 | · | 9 | -2 | 0
O=C(Nc1cccs1)OC1CC2CC1[C@H]1CCCCN1C2 (stereo partly specified) | -1 | 0 | · | 0 | -2 | 0
COc1cccc(-c2nnc(-c3ccco3)o2)c1 | 6 | -1 | 0 | 12* | 6 | 4
SMILES | hcDAF12 agonist | ssDAF12 agonist | DAX1 inh-1 | hgDAF-12 ag | SMARCA2 activ | DAX1 inh-2
O=C1CCC[C@H]2C[C@H](NCc3cccc(I)c3)CC[C@]23CCCN13 | -2 | 0 | · | -3 | · | ·
O=C(COC(=O)c1ccc(Cl)c([N+](=O)[O-])c1)Nc1ccccc1OC(F)F | 2 | -1 | 4.7* | 1 | 1 | 0
CC(C)N1CCCCC(NC(=O)c2ccc(Br)cc2)C1=O (stereo unspecified) | -3 | -1 | · | 0 | -2 | 0
CCC(=O)N/C(N)=N/c1nc2ccccc2o1 | 2 | -1 | 5.4* | 7 | 1 | 2
CN(Cc1cccc(Cl)c1Cl)C(=O)CCNC(=O)c1ccco1 | 3 | 0 | -1 | -1 | -6 | 4.1*
Nc1c(-c2ccc(Cl)cc2)cnc2c(-c3ccc(F)cc3)cnn12 | 5 | 1 | 5.0* | 13* | 6 | 2
O=C(CC1CCCC1)Nc1nnc(C2CC2)s1 | 0 | -1 | 4.6* | 3 | -1 | 0
Oc1ccc(-c2cn3ccccc3n2)cc1O | 6.1* | 0 | 1 | 8 | 2 | 2
CCN1CCN(C(=O)c2cc3c(s2)-c2c(C)cccc2OC3)CC1 | · | · | 5.9* | · | · | ·
Cc1ccc(NC(=O)[C@@H](Cc2ccccc2)NC(=O)[C@H]2O[C@@H](n3ccc(=O)[nH]c3=O)[C@H](O)[C@@H]2O)cc1C | -1 | -1 | · | 2 | 2 | 1
CC(=O)Nc1cccc(NC(=O)C(=O)c2cn(CC(=O)N3CCCC3)c3ccccc23)c1 | 6.0* | 1.2* | 0 | 5 | -3 | 2
CCn1ncc2c(=O)c(C(=O)c3ccccc3)c[nH]c21 | -1 | -1 | · | 3 | -3 | 1
Cc1ccc(Oc2ccc(Cl)cc2NC(=O)c2ccc(F)cc2F)cc1 | 2 | -1 | 6.0* | 2 | -1 | 1
COc1cccc(-n2c(C)nnc2SCC(=O)Nc2ccccc2N2CCOCC2)c1 | 1 | -1 | 1 | 0 | 7.9* | 1
CC(=O)Nc1ccc(Nc2nc(C)nc3c2oc2ccccc23)cc1 | 0 | -2 | -1 | -4 | 1 | 0
COC(=O)C1=C(C)N(C)C(=NCc2cc(OC)c(OC)c(OC)c2)NC1c1cccc(Cl)c1 (stereo unspecified) | -1 | -1 | · | -2 | -2 | 0
Cc1ccc(CNc2ccc3c(c2)ncn3C)cc1 | 3 | 0 | 1 | 6 | 3 | 2
O=C(NCCc1ccccc1)c1ccccc1[N+](=O)[O-] | 0 | -1 | 0 | 3 | 3 | 0
CN1C(=O)/C(=C/c2ccc(O)c([N+](=O)[O-])c2)N(C)C1=S | 0 | -1 | 4.2* | 3 | 1 | 1
CCOc1ccc(/C=N/Nc2nc(C)cs2)c(O)c1 | 5 | 1 | 4.5* | 1 | 0 | 0
Fc1ccc(-c2nc3c4ccccc4ccn3c2Cc2cccc(Cl)c2)cc1 | 5.9* | 1 | · | 4 | 1 | 2
Nc1ccccc1Sc1nc2ccccc2[nH]1 | 8.9* | 0 | 0 | 1 | 9.2* | 3
